From PubChem BioAssay
This is a sample that favours compounds with a hit; in the whole collection about 19% have one here.
TDP1 cell CPT = DT40-hTDP1 cell growth loss with CPT; Potency, µM (series often up to 46.2 µM), most hits filed as inhibitors; chicken DT40 Tdp1-/-;hTDP1 cells + 20 nM CPT, ATP luminescence, 48 h; actives 12% (n = 420,000); further: nearly all actives have a fitted effect of over 55% in size
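Chicken DT40 Tdp1-/- cells complemented with human TDP1, 400 cells/well, exposed to compounds plus 20 nM camptothecin for at least 48 h at 37 C; viability read as ATP content by CellTiter-Glo luminescence.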
TDP1 block = blocks human tyrosyl-DNA phosphodiesterase 1. actives 0.28% (n = 350,000). Potency, µM (top dose mostly 130 µM), most hits filed as inhibitors. Q9NUW8. recombinant TDP1, AlphaScreen DNA substrate cleavage. AID 485290; further: nearly all actives have a fitted effect of over 40% in size
Target sequence (Q9NUW8 whole entry, looked up): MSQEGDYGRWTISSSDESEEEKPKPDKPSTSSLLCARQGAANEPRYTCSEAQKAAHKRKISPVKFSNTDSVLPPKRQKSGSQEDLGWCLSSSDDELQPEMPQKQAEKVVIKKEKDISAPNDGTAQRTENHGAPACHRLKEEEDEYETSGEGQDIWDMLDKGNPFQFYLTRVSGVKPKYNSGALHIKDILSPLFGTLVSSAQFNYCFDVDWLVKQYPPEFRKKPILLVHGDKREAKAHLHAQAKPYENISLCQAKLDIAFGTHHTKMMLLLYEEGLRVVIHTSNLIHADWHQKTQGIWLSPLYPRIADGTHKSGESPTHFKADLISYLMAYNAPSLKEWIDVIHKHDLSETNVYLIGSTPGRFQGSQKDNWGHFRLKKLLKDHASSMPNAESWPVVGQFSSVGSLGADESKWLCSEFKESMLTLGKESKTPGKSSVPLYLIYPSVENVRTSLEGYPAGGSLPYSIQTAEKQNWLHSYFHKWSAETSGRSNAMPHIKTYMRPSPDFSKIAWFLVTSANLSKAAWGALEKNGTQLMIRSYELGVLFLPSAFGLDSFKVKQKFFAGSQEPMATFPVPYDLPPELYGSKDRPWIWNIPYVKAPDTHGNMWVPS
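Recombinant E. coli-expressed Tdp1 (1 nM) preincubated with compound 15 min at RT, then 5'-biotin/3'-phosphotyrosine-FITC DNA substrate (15 nM) added for 5 min. AlphaScreen beads (10 ug/ml) added, 10 min RT; tyrosine-FITC cleavage read as signal loss.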
HepG2 viability = HepG2 cytotoxicity, counter-screen for TGF-b inhibitors; HepG2 CAGA-GFP viability, ATP luminescence, 18 h; Potency, µM (titrated, usually from 46.1 µM), hits mostly cytotoxic; actives 0.76% (n = 410,000)
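HepG2 CAGA-GFP cells (1000/well, DMEM with 1% FBS) received compound, then TGF-beta at 500 pg/mL final, and were incubated 18 hours at 37 degrees C. Viability was read by CellTiter-Glo luminescence. Media-only wells were set as complete cell-killing and DMSO as no toxicity.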
TDP1 cell noCPT = qHTS for Inhibitors of human tyrosyl-DNA phosphodiesterase 1 (TDP1): qHTS in cells in absence of CPT; DT40 Tdp1-/- hTDP1 cells, no CPT, ATP luminescence, 48 h; Potency, µM (doses to about 46.2 µM), most hits filed as inhibitors; actives 15% (n = 420,000); AID 686978, 2013; further: nearly all actives have a fitted effect of over 55% in size
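A cellular qHTS used chicken DT40 cells lacking endogenous Tdp1 but carrying stably transfected human TDP1. Compounds were applied without camptothecin, and cell growth kinetics were judged by ATP-dependent luminescence after ≥48 hr.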
TGFb SMAD3 inh = inhibitors of TGF-b signaling; HepG2 CAGA-GFP TGF-b/SMAD3 reporter, GFP fluorescence, 18 h; TGF-beta stimulated, 500 pg/mL final; Potency, µM (titrated, usually from 46.1 µM), actives largely listed as inhibitors; actives 1.2% (n = 410,000); AID 588855; further: nearly all actives have a fitted effect of over 65% in size
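Inhibition was scored as loss of TGF-beta-induced (500 pg/mL final, 18 hours, 37 degrees C) GFP in HEPG2 cells carrying a CAGA-GFP reporter, in DMEM with 1% FBS. Well GFP was summed per cell; Activity was normalised to unstimulated and stimulated DMSO wells, then concentration-response fitting.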
IL1B secr inh = inflammasome signaling inhibition, IL-1 beta readout. THP-1 LPS/ATP IL-1B secretion, AlphaLISA, 16 h; active compounds read low. activity change, % at 57.5 µM. actives 4.7% (n = 360,000). AID 743279; in the data active means activity change below about -50%; inconclusive means mostly about -30% to -49%
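Secreted IL-1B measured by AlphaLISA bead assay after 16 h compound exposure of THP-1 cells; compounds (final up to 57.5 uM) added 1 h before LPS (250 ng/mL) and ATP (1.25 mM) stimulation; lower signal means less secretion.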
Numbers stand for hits; – = inactive; ? = inconclusive; · = no result given; [ ] = remark or other dose. Unless noted, the call rests on the fitted dose curve; in most records, active means well fitted curve in the direction sought with a large enough effect; inconclusive means small, poorly fitted or top-dose-only effect, or another doubt; inactive means no such curve, though single readings can be large; an effect the other way counts as inactive or inconclusive.

SMILES	TDP1 cell CPT	TDP1 block	HepG2 viability	TDP1 cell noCPT	TGFb SMAD3 inh	IL1B secr inh
COc1ccc(-c2nc(SCC(=O)Nc3ccc4c(c3)OCCO4)c(-c3ccc(F)cc3)[nH]2)cc1OC	?	–	–	21µM	?	·
CCOc1ccc(-c2cnc(NCc3ccc(C(F)(F)F)cc3)n2C)cc1	5.2µM	–	–	5.8µM	?	·
CCCCNC(=O)c1ccc2nc(-c3cccs3)c(-c3cccs3)nc2c1	?	–	–	20µM	–	·
CC(=O)N1CCN(Cc2nc3cc(NC(=O)Cn4nc(C)c5ccccc5c4=O)ccc3n2C)CC1	–	–	–	–	–	–
Cc1cc(NC2CCCCC2)nc(NCc2ccccc2)n1	4.6µM	–	–	4.6µM	14µM	-74
CCc1noc(C)c1C(=O)Nc1nc(-c2ccc(NC(C)=O)cc2)cs1	16.4µM	–[0.505 µM]	–	20.6µM	–	–
Cc1cccc(CNC(=O)C(=O)Nc2ccccc2C)c1	–	–	–	–	–	·
CC1CCc2nc3ncn(Cc4cccc(F)c4)c(=O)c3cc2C1 (centres undefined)	?	–	–	?	–	·
Cc1[nH]c2ccccc2c1C(=O)CN1CCC2(CC1)OCCO2	–	–	–	–	–	–
COc1ccc(-n2c(SCC(=O)N3CCC(C)CC3)nc3c([nH]c4ccccc43)c2=O)cc1	–	–	–	–	–	·
CCOc1cc2[nH]c(=S)n(CCCC(=O)NCc3ccccn3)c(=O)c2cc1OCC	?	–	–	?	–	–
S=C(NCc1ccccc1)Nc1ccc(Oc2ccccc2)cc1	–	·	–	?	?	–
CCOc1ccc(C2CC(=O)c3c([nH]c(C(=O)OCC4CCCCC4)c3C)C2)cc1 (centres undefined)	?	–	–	18.4µM	–	·
COc1ccc(N(C(=O)C(C)C)S(=O)(=O)c2cccs2)cc1	–	–	–	?	–	–
COc1ccc(C2C(C(=O)Nc3cccnc3)=C(C)Nc3nc(-c4ccc(OC)c(OC)c4)nn32)cc1 (centres undefined)	–	·	–	–	–	·
CC1CCCCN1CCCNC(=O)Cn1ncc2c3ccccc3n(Cc3ccccc3F)c2c1=O (centres undefined)	?	–	–	18µM	–	·
Cc1ccc(C([O-])=C(C(=S)NCc2ccccc2)[n+]2cccc(CO)c2)cc1[N+](=O)[O-]	–	·	–	·	–	–
CCOc1ccc(NS(=O)(=O)c2ccc3ncsc3c2)cc1	?	·	–	?	–	–
CCCc1[nH]nc2c1C(c1ccc(O)cc1OCC)C(C#N)=C(N)O2 (centres undefined)	?	–	–	?	–	-75.6
COC(=O)C/C=C1\c2ccccc2C(OC)C1C (centres undefined)	·	–[21 µM]	·	·	·	·
CCOC(=O)NC(=O)CSc1nc(C)cc(C(F)(F)F)c1C#N	–	–	–	–	–	–
Cc1ccccc1-c1cc2nc(NCc3ccccc3)n(C)c(=O)c2s1	9.2µM	·	–	?	?	–
Cc1ccccc1NC(=O)c1c(NC(=O)c2ccncc2)sc2c1CCC(C(C)(C)C)C2 (centres undefined)	18µM	·	–	6.5µM	–	·
c1ccc(-c2noc(-c3ccc4ccccc4c3)n2)nc1	?	–	–	23µM	–	–
COc1cc(C2CC(=O)c3c([nH]c(C(=O)OC4CCCCC4)c3C)C2)cc(OC)c1OC (centres undefined)	1.84µM	–	–	2.06µM	–	·
SMILES	TDP1 cell CPT	TDP1 block	HepG2 viability	TDP1 cell noCPT	TGFb SMAD3 inh	IL1B secr inh
N#CC(c1ccncc1)(c1ncc(C(F)(F)F)cc1Cl)N1CCOCC1 (centres undefined)	–	–	–	?	–	-77
CCOC(=O)c1c(CSc2ccsc2)n(C)c2cc(Br)c(O)c(CN(C)C)c12	18.4µM	–	10µM	23.1µM	?	-53.0
CSc1cccc(NC(=S)N2CCC(N(C)C3CCCCC3)CC2)c1	–	–	–	?	–	–
COCC(C)n1c(SCc2ccc(OC)c(F)c2)nc2ccccc2c1=O (centres undefined)	5.8µM	–	–	4.11µM	?	–
CCOCCCn1c(=N)c(S(=O)(=O)c2ccc(C)cc2)cc2c(=O)n3cccc(C)c3nc21	·	·	–	·	–	·
CC(C)=NOCc1ccc(-c2cn([C@@H]3COC[C@@H]3O)nn2)cc1	·	–[21 µM]	·	·	·	·
CC1CCC(NC(=O)CC(C)(C)Cc2nc3ccccc3c(=O)[nH]2)CC1 (centres undefined)	16µM	–	–	23µM	–	-56
CCOc1ccccc1N1CCN(C(=O)Cc2ccc(S(=O)(=O)N3CCOCC3)s2)CC1	?	–	–	21µM	–	–
CCN(CC)CCSc1nnc2c3cc(F)ccc3n(C)c2n1	–	–	–	?	–	·
CCN(c1cccc(C)c1)S(=O)(=O)c1ccc2c(c1)CCCN2C(C)=O	–	–	–	?	–	–
Cc1cccc(C(=O)NNC(=O)c2c(O)c3ccccc3n(C)c2=O)c1	?	–	–	29µM	?	–
O=C(CSc1nnc(CN2CCCC2)n1-c1ccccc1)c1ccc2c(c1)OCO2	?	–	–	16µM	–	–
CCSc1ccccc1C(=O)Nc1ccc(-c2nc3ccccc3s2)c(O)c1	9.2µM	–	–	13µM	–	·
Cc1[nH]c2ccccc2c1C(c1ccccn1)N1CCC(C)CC1 (centres undefined)	21µM	–	–	21µM	–	-107
CCOC(=O)Cc1nnc(Nc2ccc(C)cc2)c2ccccc12	–	–	–	?	?	–
COCCNC(=O)C1(CC(C)C)C=CCN1C(=O)OC (centres undefined)	·	–	·	·	·	·
CC1CCN(c2nc3c(S(=O)(=O)c4ccc(Cl)cc4)nnn3c3ccsc23)CC1	?	–	–	16µM	–	·
CN(CC(=O)Nc1ccccc1C(F)(F)F)C(=O)CCc1nc2ccccc2c(=O)[nH]1	–	·	–	–	–	–
Cc1ccc(C(=O)NCCc2nc3ccccc3[nH]2)cc1[N+](=O)[O-]	–	–	–	?	–	–
O=C1C2C3C=CC(CNS(=O)(=O)c4ccccc4[N+](=O)[O-])(O3)C2C(=O)N1c1ccccc1 (centres undefined)	?	–	–	–	–	–
O=C(CCN1CCc2ccccc2CC1)c1ccc2c(c1)OCCO2	4.6µM	–	1.4µM	4.1µM	?	-58
O=C(NCC1CCN(Cc2ccccc2F)CC1)Nc1ccc(F)c(Cl)c1	?	–[12.3 µM]	–	?	?	·
COC(=O)c1ccc(NC(=S)NC2CCCCC2C)cc1 (centres undefined)	23µM	–	–	26µM	?	–
Cc1ccc(CN(Cc2ccco2)C(=O)COc2ccc(C)c(C)c2)cc1	23.1µM	–	–	16.4µM	?	·
